Molecules are shown by their SMILES. About 360 (15%) of roughly 2,400 compounds were called active.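 Rule for the calls: active = viability falls under 70% at one or more tested concentrations, taken as toxicity; inactive = viability stays over 70% at every dose.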 The list is a sample of the results. A call without a number means that no potency is given here. Potency and affinity values are given separately.

This assay can be described thus: viability loss in HeLa cells – cytotoxicity control for MgcRacGAP inhibitor project, dose response (AID 624300). Conditions: CellTiter-Glo luminescence, 24 h; series mostly up to 100 µM.
With `Cc1nc2ccc(-c3nc4ccc(N)cc4[nH]3)cc2[nH]1`, the call was inactive.

As to `Cc1nc(Cc2nnc(SCC(=O)N3CCN(c4ccc(O)cc4)CC3)o2)cs1`, the molecule was classed as inactive.

In the case of `Nc1nc(=S)ss1`, the molecule was called inactive.

As for `CCCc1nc2ccccc2c(=O)n1/N=C/c1ccc(O)c(O)c1`, the molecule was classed as inactive.

For the molecule `COc1cc(/C=C/c2nc3ccccc3c(=O)[nH]2)ccc1O`, the outcome was inactive.

With `COc1cc(/C=N/n2c(C)nc3ccccc3c2=O)ccc1O`, the result was inactive.

For `O=c1[nH]c2ccccc2nc1/C=C/c1ccc(O)cc1`, the molecule was called inactive.

Turning to `COc1cc(/C=N/NC(=O)c2cc(-c3ccccc3OC(C)C)nc3ccccc23)ccc1O`, the molecule was called inactive.

Take `COc1cc(/C=C/c2ccc3cccc(O)c3n2)ccc1O`: the molecule was called inactive.

For `COc1cc(/C=C/C(C)=NNc2ccccc2)ccc1O`, the molecule was classed as inactive.

As for `C=CCn1c(N/N=C/c2ccc(O)cc2)nc2ccccc2c1=O`, the outcome was inactive.

As for `O=C(CN1CCN(c2ccc(O)cc2)CC1)NCC(=O)Nc1ccc(F)c(F)c1F`, the outcome was inactive.

Turning to `Cc1cccc(Nc2n[nH]c(=S)s2)c1C`, the call was inactive.

On to `CN1CCN(CCCNCc2cn(CCC#N)c3ccccc23)CC1`, for which the molecule was classed as inactive.

Regarding `COc1ccc(NC2CCCN(C(=O)CCc3cccc(F)c3)C2)cc1` (stereo not given), the result was inactive.

In the case of `COc1cc(C)c(N)cc1C(C)C`, the result was inactive.

`CCOC(=O)c1[nH]c2cc(OC)c(OC)cc2c1N`: the molecule was called inactive.

Consider `COc1ccc(N2CCN(C(C)C(=O)N3CCCC3)CC2)cc1` (stereo not given), for which the result was inactive.

As for `CC(=O)N1CCN(CC(O)COc2ccc(Br)cc2)CC1` (stereo not given), the molecule was called inactive.

For `O=C1C2C3C=CC(CC3)C2C(=O)N1/N=C/c1ccc(O)c(O)c1` (stereo not given), the molecule was called inactive.

Take `CCOC(=O)c1[nH]c2ccccc2c1NC(=S)Nc1cccc(C)c1`: the molecule was called inactive.

For the molecule `COc1ccc(NCc2cc3cc(OC)ccc3[nH]c2=O)cc1`, the molecule was classed as inactive.

For the molecule `COc1ccc(OC(=O)COc2ccc(C)cc2)cc1`, the outcome was inactive.

Take `COc1ccc(OC(=O)COc2cc(C)ccc2C)cc1`: the molecule was classed as inactive.

Regarding `Nc1c(Cl)ncnc1NCCc1ccc(O)cc1`, the molecule was called inactive.

As to `CCOC(=O)/C(C#N)=C1\C(=O)N(Cc2ccccc2)c2ccccc21`, the molecule was called inactive.

On to `COc1ccc(CN2CCN(Cc3c[nH]c4ccccc34)CC2)c(OC)c1`, for which the molecule was classed as inactive.

Regarding `COc1ccc(OC)c(CN2CCN(Cc3cccc4ccccc34)CC2)c1`, the result was inactive.

Consider `CCOC(=O)N/N=C/c1ccc(N2CCOCC2)s1`, for which the molecule was called inactive.

In the case of `Nc1ccc2nc(N)sc2c1`, the molecule was called inactive.

`Nc1ccc(-c2nc3ccc(N)cc3o2)cc1`: the molecule was called inactive.

For `COc1ccccc1CNC(=O)C[C@@H]1C[C@H]2c3cc(N(C)C)ccc3O[C@H]2[C@H](CO)O1`, the molecule was called inactive.

In the case of `COc1cc(N2C(=O)C=CC2=O)ccc1N1C(=O)C=CC1=O`, the molecule was called inactive.

For the molecule `COc1ccc(NC2CCCN(C(=O)C3(C)CCCCC3)C2)cc1` (stereo not given), the outcome was inactive.

As to `COc1cc(CN2CCN(C(=O)c3cccc4ccccc34)CC2)cc(OC)c1OC`, the call was inactive.

In the case of `O=C(N/C(=C\c1ccc(O)cc1)C(=O)N1CCCCC1)c1ccccc1`, the outcome was inactive.

`S=c1[nH]nc(-c2ccncc2)n1/N=C/C=C/c1ccccc1`: the result was inactive.

Turning to `COc1cccc(OC)c1OCCCN1CCOCC1`, the molecule was classed as inactive.

As to `CCC(=O)Nc1ccc(Nc2ccccc2)cc1`, the outcome was inactive.

`CCOC(=O)c1[nH]c2ccccc2c1NC(=S)Nc1ccccc1`: the outcome was inactive.

As to `COc1cccc2[nH]c(C(=O)NN)c(N)c12`, the molecule was classed as inactive.

Turning to `CC1CN(CCOCCOc2ccccc2-c2ccccc2)CC(C)O1` (stereo not given), the result was inactive.

As to `O=C1C(Cl)=C(NC(=O)c2ccccc2)C(=O)C(Cl)=C1NC(=O)c1ccccc1`, the result was inactive.

Consider `O=C1c2ccccc2NC(c2ccc(O)cc2)N1/N=C/c1ccc(O)cc1` (stereo not given), for which the call was inactive.

As for `COc1ccc(NC2CCCN(C(=O)c3ccccc3C(F)(F)F)C2)cc1` (stereo not given), the result was inactive.

Consider `COC(=O)c1cc(NCc2c(F)cccc2Cl)ccc1N1CCOCC1`, for which the call was inactive.

With `COc1ccc(C=Nc2ccc3[nH]ncc3c2)c(O)c1`, the outcome was inactive.

In the case of `CCOC(=O)c1[nH]c2ccc(OC)cc2c1NC(=O)c1ccccc1C(=O)O`, the molecule was called inactive.

`COc1ccc2[nH]c3c(=O)n(Cc4ccc(C(=O)N5CCC(C(N)=O)CC5)cc4)c(=S)[nH]c3c2c1`: the result was inactive.

Take `COc1ccc2[nH]c3c(=O)n(CCCCC(=O)N4CCC(C(N)=O)CC4)c(=S)[nH]c3c2c1`: the molecule was classed as inactive.

As to `CCOC(=O)C1CCN(C2=NC(=O)/C(=C/c3ccc(O)cc3)S2)CC1`, the outcome was inactive.

For `c1ccc(-c2ccccc2OCCOCCN2CCOCC2)cc1`, the molecule was classed as inactive.

On to `COc1cc(NC(C)CCCNC(C)C)c2ncccc2c1OC` (stereo not given), for which the molecule was classed as inactive.

For `C=CCc1cc(OC)ccc1OCCN1CC(C)OC(C)C1` (stereo not given), the outcome was inactive.

With `Cc1cc(O)ccc1NC(=O)c1ccccc1`, the molecule was classed as inactive.

In the case of `O=C(Cc1coc2cc(O)ccc12)N1CCN(S(=O)(=O)c2ccc(Br)cc2)CC1`, the molecule was classed as inactive.

As to `S=C(NCCN1CCOCC1)Nc1ccc(Nc2ccccc2)cc1`, the result was inactive.

With `COc1ccc(CN2CCN(Cc3ccccc3F)CC2)c(OC)c1`, the result was inactive.

`CCN(Cc1ccccc1)C1CCN(Cc2ccc(SC)cc2)CC1`: the molecule was called inactive.

As to `CC1CCCCN1CC(=O)Nc1ccc(N2CCCCCC2)cc1` (stereo not given), the outcome was inactive.

In the case of `CC(=O)N1CCN(c2ccc(NCc3cccs3)cc2)CC1`, the molecule was classed as inactive.

Regarding `Oc1ccc(/C=N/NC(=S)N2CCOCC2)cc1`, the molecule was classed as inactive.

Regarding `Cc1c(NC(=S)N/N=C/c2ccc(O)cc2)c(=O)n(-c2ccccc2)n1C`, the call was inactive.

For the molecule `COc1cc(CN2CCN(C(=O)CC(C)C)CC2)cc(OC)c1O`, the call was inactive.

Take `O=C(/C=C\c1ccco1)c1ccc(NC(=O)c2ccco2)cc1`: the call was inactive.

As for `O=C(O)CCCNC(=O)/C=C/c1ccco1`, the call was inactive.

As for `O=C(O)CCCN1C(=O)/C(=C\c2ccco2)SC1=S`, the call was inactive.

As to `CCCN1C(=O)S/C(=C/c2ccc(N3CCOCC3)o2)C1=O`, the molecule was called inactive.

As for `CCn1c(=S)[nH]c2c(=O)n(C)c(=O)n(C)c21`, the molecule was called inactive.

Consider `COc1cc(/C=N/NC(=O)CCN2CCN(C(c3ccccc3)c3ccccc3)CC2)ccc1O`, for which the molecule was classed as inactive.

Turning to `COc1ccc2cc(OCC(=O)NNC(=O)Nc3ccc(C(C)=O)cc3)ccc2c1`, the result was inactive.

For `COc1cc(/C=N/NC(=O)C(=O)Nc2ccccn2)ccc1O`, the call was inactive.

`O=[N+]([O-])c1cc(Br)c(O)c(C=Nc2ccc(N3CCOCC3)cc2)c1`: the outcome was inactive.

Turning to `CN(C)c1ccc(NS(=O)(=O)c2cc(Cl)ccc2Cl)cc1`, the molecule was classed as inactive.

With `CCOC(=O)N1CCC(N2CCN(S(=O)(=O)c3ccc4ccccc4c3)CC2)CC1`, the molecule was called inactive.

Consider `Nc1ccc2c(c1)Cc1cc(N)c(Br)cc1-2`, for which the molecule was called inactive.

Take `COc1cc(-c2cc(C(=O)O)c3c(OC)c(OC)c(OC)cc3n2)ccc1O`: the molecule was classed as inactive.

For `COc1cc(-c2cc(-c3ccc(F)cc3)nc(N)c2C#N)ccc1O`, the molecule was classed as inactive.

`O=C1CC(c2ccccc2)CC(O)=C1C=Nc1ccc(O)cc1` (stereo not given): the result was inactive.

`S=c1[nH]nc2sc3ccccc3n12`: the molecule was called inactive.

Consider `Oc1ccc(N2CCN(c3ccnc4cc(Cl)ccc34)CC2)cc1`, for which the outcome was inactive.

`O=C(O)c1c2c(nc3ccccc13)/C(=C/c1ccc(O)cc1)CCC2`: the molecule was called inactive.

`COc1ccc(NS(=O)(=O)c2cccc(C(=O)NN=Cc3ccc(O)c(OC)c3)c2)cc1`: the result was inactive.

In the case of `COc1cc(/C=N/NC(=O)c2ccccc2)ccc1O`, the molecule was classed as inactive.

`COc1cc(/C=N/NC(=O)c2cccc([N+](=O)[O-])c2)ccc1O`: the molecule was classed as inactive.

In the case of `COc1cc(/C=N/NC(=S)Nc2cccc(C(=O)O)c2)ccc1O`, the molecule was called inactive.

As for `COc1cc(/C=N/NC(=O)CN(Cc2ccco2)S(=O)(=O)c2ccccc2)ccc1O`, the result was inactive.

`COc1cc(/C=N/NC(=O)CCc2ccccc2)ccc1O`: the result was inactive.

Consider `COc1cc(/C=N/NC(=O)CNC(=O)c2ccc3c(c2)OCCO3)ccc1O`, for which the result was inactive.

As for `COc1cc(/C=N/NC(=O)CCn2nnc3ccccc32)ccc1O`, the molecule was classed as inactive.

As for `COc1cc(CN2CCC(C(=O)N3CCN(c4ccccc4F)CC3)CC2)ccc1O`, the call was inactive.

Take `COc1cc(/C=C/C(=O)OCC(=O)Nc2c(C)n(C)n(-c3ccccc3)c2=O)ccc1O`: the result was inactive.

Turning to `Oc1ccc(Cl)cc1N=Cc1sc2ccccc2c1Cl`, the molecule was classed as inactive.

Take `COCc1cc(C)nc(OCC(=O)N/N=C/c2ccc(O)cc2)c1C#N`: the outcome was inactive.

Consider `O=C(Cc1cccs1)N/N=C\c1ccc(O)cc1`, for which the call was inactive.

Take `COCCNC(=O)COc1ccc(Nc2ccccc2)cc1`: the call was inactive.

As for `COc1ccc(N2CCN(c3ncccc3C#N)CC2)cc1`, the molecule was called inactive.

As to `COc1cc(/C=C/C(=O)OCC(=O)NNC(=O)c2cc(Cl)ccc2OC)ccc1O`, the call was inactive.

On to `C=CCN1C(=O)CSC1=Nc1ccc(O)cc1`, for which the outcome was inactive.

Turning to `COc1ccc(N2CCN(CC(=O)N3c4ccccc4CC3C)CC2)cc1` (stereo not given), the molecule was called inactive.

`Cc1[nH]c2ccccc2c1N=Nc1c(C)n(C)n(-c2ccccc2)c1=O`: the molecule was classed as inactive.

Consider `COc1ccc(NC(=O)c2ccc(NC(=O)CN3CCN(c4ccc(O)cc4)CC3)cc2)cc1`, for which the call was inactive.

Turning to `COc1ccc(NC2CCCN(C(=O)CCc3ccccc3F)C2)cc1` (stereo not given), the result was inactive.

For the molecule `COC(=O)CCNCCSc1nnc(-c2ccco2)n1Cc1ccccc1`, the molecule was called inactive.

On to `CCOC(=O)c1sc(/N=C/c2ccc(O)cc2O)cc1C`, for which the call was inactive.

For `COc1cc(/C=N/NC(=O)c2ccc(=O)[nH]n2)ccc1O`, the call was inactive.

As for `COc1cc(/C=N/NC(=O)c2nc(-c3ccccc3)n(-c3ccccc3)n2)ccc1O`, the call was inactive.

For `COc1ccc(-c2ncc3ccccn23)cc1OC`, the call was inactive.

For the molecule `COc1cccc(-c2ncc3ccccn23)c1`, the molecule was classed as inactive.

In the case of `CS(=O)(=O)C1=NSC2=NC(=O)/C(=C\c3ccc(OC(=O)c4ccco4)c(Br)c3)C(=N)N21`, the molecule was called inactive.

`CC(=O)Nc1ccc(S(=O)(=O)Nc2nc3ccccc3nc2Nc2ccc(C(=O)O)c(O)c2)cc1`: the molecule was called inactive.

Take `C[C@@H]1O[C@@H](OC[C@H]2O[C@@H](Oc3cc(O)c4c(=O)cc(-c5ccc(O)c(O)c5)oc4c3)[C@H](O)[C@@H](O)[C@@H]2O)[C@H](O)[C@H](O)[C@H]1O`: the result was inactive.

Regarding `CN(C)c1ccc(/C=N/O)cc1`, the molecule was classed as inactive.

With `CC/C(=C\c1ccc(N(C)C)cc1)c1ccncc1`, the result was inactive.

Regarding `C=CC[n+]1c(/C=C/c2ccc(OC(C)=O)c(OC)c2)ccc2ccccc21`, the outcome was inactive.
